TDP1 cell CPT – DT40-hTDP1 cell growth loss with CPT | Potency, µM (series often up to 46.2 µM), for the others: at the top dose activity change, negative = growth inhibition, actives largely listed as inhibitors | chicken DT40 Tdp1-/-;hTDP1 cells + 20 nM CPT, ATP luminescence, 48 h | 12% of 420,000 active | AID 686979; further: potency means the concentration at half of the fitted maximal effect; nearly all actives have a fitted effect of over 55% in size
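Chicken DT40 Tdp1-/- cells stably complemented with human TDP1 were seeded at 400 cells/well in medium containing 20 nM camptothecin, exposed to pin-transferred compounds, and grown at 37 °C for at least 48 hr. Viability was read as ATP luminescence.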
HT1080 IDH1KD tx – toxicity to HT-1080 IDH1 knockdown cells (counter line); 2% of 360,000 active; AID 686971; Potency, µM (doses to about 46.1 µM), for inactives: top-dose activity, negative = toxicity, actives largely listed as cytotoxic; HT-1080 IDH1 knockdown viability, ATP luminescence, 48 h;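 further: potency means the concentration at half of the fitted maximal effect; 0% = DMSO wells and -100% = cell-free medium wells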
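Viability of IDH1-knockdown HT-1080 fibrosarcoma cells was assessed by CellTiter-Glo after 48 h at 37 °C with titrated compound; concentration-effect curves were classified by fit quality and response size.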
IL-1B inflam inh – inflammasome signaling inhibition, IL-1 beta readout; THP-1 LPS/ATP IL-1B secretion, AlphaLISA, 16 h; active compounds read low; 4.7% of 360,000 active; activity change, % at 57.5 µM; AID 743279; in the data active means activity change below about -50%; inconclusive means mostly about -30% to -49%
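Secreted IL-1B measured by AlphaLISA bead assay after 16 h compound exposure of THP-1 cells; compounds (final up to 57.5 uM) added 1 h before LPS (250 ng/mL) and ATP (1.25 mM) stimulation; lower signal means less secretion.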
HT1080NT lethal – kills 2HG-producing HT-1080-NT fibrosarcoma cells | Potency, µM (titrated, usually from 46.1 µM), for inactives: top-dose activity, negative = less viability, most hits filed as cytotoxic | 1.6% of 360,000 active | HT-1080-NT fibrosarcoma viability, CellTiter-Glo ATP luminescence, 48 h | AID 686970;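 further: NT is the 2HG producing partner of a matched IDH1 knockdown line; potency means the concentration at half of the fitted maximal effect; 0% = DMSO-treated cells and -100% = media-only wells without cells; nearly all actives have a fitted effect of over 55% in size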
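Compounds were tested in concentration-response format on HT-1080-NT cells for 48 hours at 37 degrees C. Cell viability came from CellTiter-Glo luminescence; curves were classified by r2, response magnitude and activity.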
DT40 TDP1 no CPT – qHTS for Inhibitors of human tyrosyl-DNA phosphodiesterase 1 (TDP1): qHTS in cells in absence of CPT; DT40 Tdp1-/- hTDP1 cells, no CPT, ATP luminescence, 48 h; Potency, µM (top dose mostly 46.2 µM), for the others: at the highest dose activity change, negative = growth inhibition, usual class: inhibitors; 15% of 420,000 active; AID 686978, 2013; further: potency means the concentration at half of the fitted maximal effect; nearly all actives have a fitted effect of over 55% in size
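Luminescent ATP content (CellTiter-Glo) served as the growth readout. Knockout chicken DT40 cells expressing human TDP1 were exposed to compounds without camptothecin for a minimum 48 hr at 37 °C.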
The depositor's hits bear a star; ? = inconclusive; . = not tested or not shown; [ ] = remark or other dose. This is a sample that favours compounds with a hit; in the whole collection about 19% have one here. Unless noted, the call rests on the fitted dose curve; in most records, active means well fitted curve in the direction sought with a large enough effect; inconclusive means small, poorly fitted or top-dose-only effect, or another doubt; inactive means no such curve, though single readings can be large; an effect the other way counts as inactive or inconclusive. Unless noted, on the % scale 0 is the no-effect control and ±100 the full control effect.

SMILES	TDP1 cell CPT	HT1080 IDH1KD tx	IL-1B inflam inh	HT1080NT lethal	DT40 TDP1 no CPT
O=c1[nH][nH]c2cc([N+](=O)[O-])ccc12	3.7µM*	15µM*	-6	4.1µM*	3.7µM*
O=C(NCCc1ccccc1)c1ccc(CSc2nc3ccncc3n2Cc2ccc(F)cc2)cc1	?	.	.	.	16µM*
CCOC(=O)Cc1cnc(NC(=O)CSc2nc(C)cc(C)n2)s1	-4%	4%	47	-3%	?
COc1ccc(OC)c(-c2csc(NC(=O)CSc3ccc([N+](=O)[O-])cc3)n2)c1	?	-3%	-69*	-8%	16µM*
Cc1nc2c(C)cccc2cc1C(=O)N/N=C/c1ccc(N(C)C)cc1	5.8µM*	?	28	?	12µM*
CN(C)c1ccc(C=NNC(=O)c2cccc3ccccc23)c(Cl)c1	5.2µM*	?	35	?	4.1µM*
COC(/C=C/Nc1ccc(Br)cc1)=C(C#N)C#N	-1%	-5%	25	-9%	-6%
Cc1cccc(NC(=O)c2ccc(N3CCOCC3)c([N+](=O)[O-])c2)n1	?	6%	-29	6%	?
COc1ccc(C)cc1-n1c(SCC(=O)Nc2cc(C)on2)nc2ccccc2c1=O	10µM*	-27%	10	-27%	13µM*
CCOC(=O)c1cc(C)n(CC2CCC(C(=O)Nc3ccc(C)c(F)c3)CC2)c1C (stereo unspecified)	?	.	.	.	-27%
OCC1(CCOc2ccccc2)CCN(Cc2ccc3c(c2)OCCO3)CC1	5%	4%	0	-2%	-8%
CCC1=C2CC[C@H]3C(=O)N(CC)C(=O)[C@H]3[C@H]2[C@@]2(Cc3ccccc3)C(=NCCOC)OC(=O)N2C1=O	2%	5%	1	0%	-10%
O=C1CN(C(=O)c2ccco2)C(c2ccccc2)c2cc(Cl)ccc2N1 (stereo unspecified)	16µM*	7%	11	0%	16µM*
O=C(Nc1ccc(Oc2ccccc2)cc1)c1csc([C@@H]2O[C@H](CO)[C@H](O)[C@H](O)[C@H]2O)n1	0%	-6%	91	-6%	-5%
CC1C(=O)C(C)C(c2cccs2)NC1c1cccs1 (stereo unspecified)	-13%	-5%	10	-5%	-11%
Cn1cc(C(=O)C(=O)N2CCCC2)c2ccccc21	1%	12%	-13	?	-13%
C1=C[C@@H]2CCN(Cc3ccccc3)Cc3cccc(c32)C1	-38%	-7%	19	1%	?
Cc1cccc(OCCCCn2c(C3CC(=O)N(c4ccccc4Cl)C3)nc3ccccc32)c1 (stereo unspecified)	3.7µM*	.	.	.	?
CCCCN(C(=O)C1CCC(CNS(=O)(=O)c2cccc3nsnc23)CC1)c1ccccc1 (stereo unspecified)	?	.	.	.	21µM*
COc1ccc(OC)c(Nc2cc(C)nc3ccc(C)cc23)c1	4.6µM*	3.7µM*	-77*	5.2µM*	5.2µM*
CCn1c(SCc2ccccc2F)nc(=O)c2c(C(=O)OC)cc(C3CC3)nc21	16µM*	.	.	.	?
CC(C)C[C@H]1CN([C@@H](CC(C)C)CN2CCC[C@H]2CN2C(=O)C(=O)NC[C@@H]2Cc2ccc(O)cc2)C(=O)C(=O)N1CC1CCCCCC1	?	9%	-52*	19%	?
COC(=O)c1c(CSc2ccc(C)c(C)c2)noc1C(=O)NCc1ccc(OC)cc1	?	-3%	?	-12%	?
Cc1cc(/C=N/NC(=O)c2ccc(O)cc2)c(C)n1CC(C)C	?	-5%	-53*	-11%	-22%
CCOC(=O)c1cc2sccc2n1CC(=O)N1CCCC1	-19%	6%	-6	1%	-15%
SMILES	TDP1 cell CPT	HT1080 IDH1KD tx	IL-1B inflam inh	HT1080NT lethal	DT40 TDP1 no CPT
C[C@@H]1CN(Cc2ccc3c(c2)CN(Cc2cccc4c2OCO4)CCO3)C[C@H](C)O1	13%[9.04 µM]	.	.	.	-14%
Cc1ccc(CNCc2cccnc2)cc1	-14%	3%	20	3%	-2%
N=C(N)n1ncc2c1CCCC2=O	-8%	0%	17	19%	-19%
CCOC(=O)C1CCN(C(=O)CN2c3ccc(C(C)C)cc3-c3ccccc3S2(=O)=O)CC1	21µM*	.	.	.	?
Cc1cccc(-n2cc(-c3ccccc3)c3c(NC4CCCC4)ncnc32)c1	?	.	.	.	16µM*
CC(C)C(C)NC(=O)COC(=O)C1CCN(S(=O)(=O)c2ccc3c(c2)OCCO3)CC1 (stereo unspecified)	7%	4%	15	5%	0%
CC(O)(c1ccccc1)c1nc(-c2ccc(F)c(Cl)c2)cs1 (stereo unspecified)	?	?	7	?	?
O=C(OCc1ccccc1)N(CCF)c1cn(Cc2ccccc2)c(=O)n(Cc2ccccc2)c1=O	?	0%	4	-7%	?
Cc1ccc(C2CC(c3cccs3)=NN2C(=O)CSc2nc(=O)n3cc(C)ccc3n2)cc1 (stereo unspecified)	2%	1%	-12	-7%	?
COc1ccc(-c2nsc(NC(=O)c3cccc(OC)c3)n2)cc1	?	.	.	.	21µM*
COC(=O)C1=C(C)N(Cc2ccccc2)C(=O)N[C@H]1c1ccco1	-11%	0%	23	0%	1%
CC(=O)c1cccc(NS(=O)(=O)c2cc3c(cc2C)N(C(C)=O)CCO3)c1	?	-11%	9	7%	?
Cc1ccc(/C=C/c2onc(C)c2S(=O)(=O)N2CCC(C(=O)NCc3ccc(Cl)cc3)CC2)cc1	-30%	.	.	.	-17%
CC(C)COc1ccc(CC(=O)NO)cc1	8.9µM*	.	.	.	?
CCN(c1ccc(OC)cc1)S(=O)(=O)c1cc(-c2cc(C)no2)ccc1OC	-15%	-10%	0	-18%	?
COc1ccc(S(=O)(=O)Oc2ccc3cccc(N)c3c2)cc1	?	-27%	-10	-23%	?
Cc1ccc(NC(=O)CSc2nc3ccccc3c3nc(CCc4c(C)n[nH]c4C)nn23)c(C)c1	-26%	.	.	.	-29%
Cn1c(Cn2nnc3ccccc32)nnc1SCC(=O)N1c2ccccc2CCc2ccccc21	23µM*	2%	-13	1%	?
Oc1ccc(Cl)cc1C1C=C(c2ccc3c(c2)OCO3)NC(c2ccc(Cl)cc2)N1 (stereo unspecified)	4µM*	.	.	.	6.3µM*
CCc1nnc(NC(=O)CCS(=O)(=O)c2ccccc2)s1	26µM*	-10%	4	-1%	?
N#Cc1cccc(C(=O)Nc2cccc(S(=O)(=O)N3CCCC3)c2)c1	-10%	-2%	-5	11%	-25%
O=C1c2cccc3c(Cl)ccc(c23)C(=O)N1O	?	-16%	2	7.9µM*	5.8µM*
C/C(=N\NC(=O)c1cccc(N/N=C(\C)c2cc(O)ccc2O)c1)c1cc(O)ccc1O	12µM*	18µM*	0	23µM*	16µM*

Assay outcomes deposited in PubChem by National Center for Advancing Translational Sciences (NCATS).
